ChEMBL document CHEMBL3988442, “University of Dundee, Small-Polar-MMV Screening Library” (2021)
For some assays here: Measured potencies and affinities stand elsewhere.

What was measured:
Design in all cases: scale not given: direction of the effect not stated beside the values
[1] = biological target: Protein translocase subunit SecA (Escherichia coli (strain K12)) (UniProt P10408); assay: Assay to Identify E. coli SecA ATPase Inhibitors; type: functional; conditions: 30 µM
[2] = biological target: T1, Ubiquitin-activating enzyme e1, putative (Leishmania donovani (strain BPK282A1)) (UniProt E9BSI1); assay: Leishmania donovani Ubiquitin Activating Enzyme (LdE1); type: functional; conditions: 30 µM
T1 sequence (whole entry): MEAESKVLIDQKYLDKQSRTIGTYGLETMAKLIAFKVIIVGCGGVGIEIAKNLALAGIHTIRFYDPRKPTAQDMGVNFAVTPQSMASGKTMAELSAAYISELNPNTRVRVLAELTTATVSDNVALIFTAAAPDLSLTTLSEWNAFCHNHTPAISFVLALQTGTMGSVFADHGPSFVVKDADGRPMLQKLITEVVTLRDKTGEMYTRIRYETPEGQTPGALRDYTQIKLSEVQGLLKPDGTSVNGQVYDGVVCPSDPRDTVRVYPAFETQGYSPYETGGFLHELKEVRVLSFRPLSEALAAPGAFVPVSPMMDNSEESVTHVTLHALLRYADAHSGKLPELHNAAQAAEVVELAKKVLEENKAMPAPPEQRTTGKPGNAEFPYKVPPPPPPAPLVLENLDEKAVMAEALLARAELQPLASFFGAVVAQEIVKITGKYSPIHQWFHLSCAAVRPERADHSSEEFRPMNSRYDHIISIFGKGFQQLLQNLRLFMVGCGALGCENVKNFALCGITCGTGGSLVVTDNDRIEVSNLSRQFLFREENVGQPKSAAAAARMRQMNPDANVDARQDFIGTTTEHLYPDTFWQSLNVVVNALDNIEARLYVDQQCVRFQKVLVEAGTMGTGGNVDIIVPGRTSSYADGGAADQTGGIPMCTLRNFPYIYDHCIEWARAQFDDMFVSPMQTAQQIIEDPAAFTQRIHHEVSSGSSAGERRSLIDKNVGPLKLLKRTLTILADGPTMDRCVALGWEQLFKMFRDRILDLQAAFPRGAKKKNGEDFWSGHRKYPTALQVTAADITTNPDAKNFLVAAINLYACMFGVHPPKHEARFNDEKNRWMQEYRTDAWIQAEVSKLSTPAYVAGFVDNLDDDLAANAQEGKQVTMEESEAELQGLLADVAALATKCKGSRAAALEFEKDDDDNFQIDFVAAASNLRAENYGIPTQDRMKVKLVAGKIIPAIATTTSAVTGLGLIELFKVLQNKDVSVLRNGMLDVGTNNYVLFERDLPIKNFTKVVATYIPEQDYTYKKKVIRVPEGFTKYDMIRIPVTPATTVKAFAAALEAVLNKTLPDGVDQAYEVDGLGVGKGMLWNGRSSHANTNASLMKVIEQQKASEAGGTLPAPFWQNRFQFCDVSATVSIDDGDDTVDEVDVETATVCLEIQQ

[3] = biological target: AMP-activated protein kinase, AMPK (Homo sapiens) (UniProt P54646+O43741+P54619+Q9UGJ0+Q9Y478+Q13131+Q9UGI9); assay: AMP-dependent Kinase enzyme assay. An in vitro enzyme assay that detects ADP turnover that is directly proportional to AMPK activity. This uses naive AMPK that is activated during the assay with MK-8722; type: functional; conditions: 30 µM
[4] = biological target: Sialic acid-binding Ig-like lectin 9 (Homo sapiens) (UniProt Q9Y336); assay: Hs-Siglec9 ALPHAscreen SOP 20170721; conditions: 10 µM
Trypanosoma cruzi = assay: Trypanosoma cruzi phosphomannomutase and mannose-1-phosphate guanylyltransferase assay; type: functional; conditions: 10 µM
[5] = biological target: T2, Arginase-2, mitochondrial (Homo sapiens) (UniProt P78540); assay: in vitro enzyme assay to detect the production of urea directly proportional to the activity of Arginase II; type: functional; conditions: 33.3 µM; further: in the data most compounds retested in dose-response had high values
T2 sequence (whole entry): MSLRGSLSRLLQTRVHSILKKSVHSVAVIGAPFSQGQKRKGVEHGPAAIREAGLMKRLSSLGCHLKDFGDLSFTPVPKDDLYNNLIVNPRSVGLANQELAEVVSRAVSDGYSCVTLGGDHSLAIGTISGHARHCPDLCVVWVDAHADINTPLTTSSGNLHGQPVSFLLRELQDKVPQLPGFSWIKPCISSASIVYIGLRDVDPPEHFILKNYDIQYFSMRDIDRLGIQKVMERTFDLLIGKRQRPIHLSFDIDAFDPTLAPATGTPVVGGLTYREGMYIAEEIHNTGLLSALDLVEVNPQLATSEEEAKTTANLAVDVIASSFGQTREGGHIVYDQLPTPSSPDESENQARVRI

[6] = biological target: T3, Proteasome subunit beta (Trypanosoma cruzi) (UniProt O96673); assay: Trypanosoma cruzi proteasome chymotrypsin-like activity (TcProtChymo) assay.; further: in the data most compounds retested in dose-response had high values; type: functional; conditions: 9.37 µM
T3 sequence (whole entry): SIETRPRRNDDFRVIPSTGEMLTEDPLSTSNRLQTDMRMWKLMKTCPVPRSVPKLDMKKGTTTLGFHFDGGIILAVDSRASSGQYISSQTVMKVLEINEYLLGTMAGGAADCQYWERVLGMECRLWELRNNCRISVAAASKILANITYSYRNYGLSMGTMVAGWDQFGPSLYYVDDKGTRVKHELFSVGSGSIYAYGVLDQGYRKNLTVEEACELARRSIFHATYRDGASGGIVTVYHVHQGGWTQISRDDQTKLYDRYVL

Homo sapiens = species: Homo sapiens; assay: To identify inhibition of the IFN signalling (Jak-Stat) pathway via expression of an eGFP reporter gene under the control of an IFN-stimulated response element (ISRE) containing MxA promoter.; type: functional; conditions: 30 µM
[7] = biological target: T4, Tyrosyl-tRNA synthetase, putative (Trypanosoma cruzi (strain CL Brener)) (UniProt Q4DSP6); assay: Trypanosoma cruzi tyrosyl tRNA synthetase (TcYRS) _High Tyrosine SOP; type: functional; conditions: 30 µM; further: in the data most compounds retested in dose-response had high values
T4 sequence (whole entry): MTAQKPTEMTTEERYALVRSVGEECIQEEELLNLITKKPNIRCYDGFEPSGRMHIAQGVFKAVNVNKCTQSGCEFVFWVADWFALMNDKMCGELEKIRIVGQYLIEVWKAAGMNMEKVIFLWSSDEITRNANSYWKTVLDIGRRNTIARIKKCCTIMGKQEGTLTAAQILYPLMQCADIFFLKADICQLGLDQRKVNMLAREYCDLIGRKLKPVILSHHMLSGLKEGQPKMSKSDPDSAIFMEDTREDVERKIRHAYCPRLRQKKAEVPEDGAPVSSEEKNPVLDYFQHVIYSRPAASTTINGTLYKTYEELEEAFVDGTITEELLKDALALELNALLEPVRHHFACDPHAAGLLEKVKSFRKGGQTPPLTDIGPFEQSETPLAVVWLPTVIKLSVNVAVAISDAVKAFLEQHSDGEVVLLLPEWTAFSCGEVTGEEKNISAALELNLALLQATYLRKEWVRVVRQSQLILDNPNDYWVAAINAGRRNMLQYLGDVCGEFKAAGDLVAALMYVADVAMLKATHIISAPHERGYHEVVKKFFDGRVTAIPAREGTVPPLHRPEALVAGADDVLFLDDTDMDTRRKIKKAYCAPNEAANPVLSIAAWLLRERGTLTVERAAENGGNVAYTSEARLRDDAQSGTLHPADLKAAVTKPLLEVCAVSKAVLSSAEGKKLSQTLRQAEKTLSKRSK

[8] = biological target: T4, Tyrosyl-tRNA synthetase, putative (Trypanosoma cruzi (strain CL Brener)); assay: Trypanosoma cruzi tyrosyl tRNA synthetase (TcYRS) SOP; type: functional; conditions: 30 µM
[9] = biological target: Chromo domain-containing protein 1 (Saccharomyces cerevisiae (strain ATCC 204508 / S288c) (Baker's yeast)) (UniProt P32657); assay: ScCHD-1 Enzyme Inhibition Assay; type: functional; conditions: 30 µM; further: in the data most compounds retested in dose-response had high values
Chromo domain-containing protein 1 (Saccharomyces cerevisiae (strain ATCC 204508 / S288c) (Baker's yeast)), sequence (P32657 whole entry, the tested form may be a part): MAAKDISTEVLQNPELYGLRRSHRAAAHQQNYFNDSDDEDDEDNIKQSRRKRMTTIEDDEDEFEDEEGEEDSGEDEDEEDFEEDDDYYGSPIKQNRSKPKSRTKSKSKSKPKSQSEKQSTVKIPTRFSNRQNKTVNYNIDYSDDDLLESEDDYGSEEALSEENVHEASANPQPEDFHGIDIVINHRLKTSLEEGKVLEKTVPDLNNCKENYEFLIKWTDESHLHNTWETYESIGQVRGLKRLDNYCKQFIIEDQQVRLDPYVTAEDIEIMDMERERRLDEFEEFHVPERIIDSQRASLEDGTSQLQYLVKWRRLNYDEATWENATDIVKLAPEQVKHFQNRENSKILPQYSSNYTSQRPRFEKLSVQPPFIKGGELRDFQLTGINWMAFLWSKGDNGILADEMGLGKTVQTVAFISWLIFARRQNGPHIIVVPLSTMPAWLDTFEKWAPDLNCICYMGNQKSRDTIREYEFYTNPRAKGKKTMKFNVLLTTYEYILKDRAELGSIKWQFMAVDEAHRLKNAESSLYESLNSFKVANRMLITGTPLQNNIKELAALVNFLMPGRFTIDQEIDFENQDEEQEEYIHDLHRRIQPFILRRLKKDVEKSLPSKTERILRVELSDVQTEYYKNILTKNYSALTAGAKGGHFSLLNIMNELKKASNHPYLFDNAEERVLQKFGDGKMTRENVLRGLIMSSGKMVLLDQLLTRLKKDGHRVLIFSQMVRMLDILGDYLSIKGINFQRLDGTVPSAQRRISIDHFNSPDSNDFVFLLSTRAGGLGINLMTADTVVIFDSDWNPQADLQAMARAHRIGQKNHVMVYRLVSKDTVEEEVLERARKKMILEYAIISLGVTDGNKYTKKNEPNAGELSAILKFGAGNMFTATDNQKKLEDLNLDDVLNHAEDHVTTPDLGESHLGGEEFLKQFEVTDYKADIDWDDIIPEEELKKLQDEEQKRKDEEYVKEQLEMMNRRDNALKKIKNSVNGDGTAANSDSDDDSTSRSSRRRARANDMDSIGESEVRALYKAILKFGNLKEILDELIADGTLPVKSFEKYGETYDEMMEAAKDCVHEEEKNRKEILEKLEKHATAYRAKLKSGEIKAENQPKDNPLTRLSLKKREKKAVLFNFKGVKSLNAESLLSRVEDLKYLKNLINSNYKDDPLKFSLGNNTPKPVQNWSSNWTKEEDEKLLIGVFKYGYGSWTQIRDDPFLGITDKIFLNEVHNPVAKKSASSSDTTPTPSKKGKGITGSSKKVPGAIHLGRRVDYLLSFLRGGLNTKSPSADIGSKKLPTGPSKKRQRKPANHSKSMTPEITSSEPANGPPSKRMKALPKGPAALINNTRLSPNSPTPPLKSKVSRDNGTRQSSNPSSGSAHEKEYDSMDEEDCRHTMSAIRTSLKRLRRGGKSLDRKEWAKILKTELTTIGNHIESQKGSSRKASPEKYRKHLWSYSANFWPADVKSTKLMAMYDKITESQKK

Sialic acid-binding Ig-like lectin 9 (Homo sapiens), sequence (Q9Y336 whole entry): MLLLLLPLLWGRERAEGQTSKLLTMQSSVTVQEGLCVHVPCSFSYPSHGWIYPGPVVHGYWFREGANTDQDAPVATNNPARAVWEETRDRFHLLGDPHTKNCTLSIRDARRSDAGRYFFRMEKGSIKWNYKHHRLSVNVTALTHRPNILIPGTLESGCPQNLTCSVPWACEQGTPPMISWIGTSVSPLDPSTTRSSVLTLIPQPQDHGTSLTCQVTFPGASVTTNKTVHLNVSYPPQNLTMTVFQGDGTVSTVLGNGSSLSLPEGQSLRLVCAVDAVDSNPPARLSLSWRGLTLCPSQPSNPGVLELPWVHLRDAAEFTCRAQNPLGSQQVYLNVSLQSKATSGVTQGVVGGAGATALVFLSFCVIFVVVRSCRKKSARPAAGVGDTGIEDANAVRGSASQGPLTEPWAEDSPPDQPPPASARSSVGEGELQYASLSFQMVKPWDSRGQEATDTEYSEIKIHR
Protein translocase subunit SecA (Escherichia coli (strain K12)), sequence (P10408 whole entry): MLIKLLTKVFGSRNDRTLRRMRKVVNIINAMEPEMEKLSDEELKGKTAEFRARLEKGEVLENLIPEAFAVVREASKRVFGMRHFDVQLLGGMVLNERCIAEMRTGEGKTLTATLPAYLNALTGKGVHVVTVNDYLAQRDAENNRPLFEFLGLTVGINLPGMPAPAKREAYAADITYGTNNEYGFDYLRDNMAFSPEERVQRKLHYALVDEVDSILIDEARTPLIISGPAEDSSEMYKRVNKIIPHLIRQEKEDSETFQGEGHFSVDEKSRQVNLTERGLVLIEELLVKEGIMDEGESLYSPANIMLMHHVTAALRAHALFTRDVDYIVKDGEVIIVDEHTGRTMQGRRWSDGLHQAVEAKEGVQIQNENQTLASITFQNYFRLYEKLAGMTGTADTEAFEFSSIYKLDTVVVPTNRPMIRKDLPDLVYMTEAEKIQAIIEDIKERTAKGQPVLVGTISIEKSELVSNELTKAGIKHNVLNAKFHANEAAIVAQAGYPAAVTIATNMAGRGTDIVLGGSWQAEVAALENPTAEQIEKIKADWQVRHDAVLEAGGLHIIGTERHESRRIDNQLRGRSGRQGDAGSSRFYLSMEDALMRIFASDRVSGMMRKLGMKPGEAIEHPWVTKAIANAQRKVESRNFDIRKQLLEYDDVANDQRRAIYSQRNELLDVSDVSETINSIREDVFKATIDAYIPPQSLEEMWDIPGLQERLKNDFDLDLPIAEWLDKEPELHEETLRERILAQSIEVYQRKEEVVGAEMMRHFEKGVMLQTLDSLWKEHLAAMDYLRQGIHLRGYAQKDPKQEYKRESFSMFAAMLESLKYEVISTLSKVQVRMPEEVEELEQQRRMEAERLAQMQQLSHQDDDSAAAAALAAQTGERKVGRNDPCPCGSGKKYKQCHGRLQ

Row | Structure (SMILES) | Percent Effect [1] | Percent Effect [2] | Percent Effect [3] | Percent Effect [4] | Percent Effect (Trypanosoma cruzi) | Percent Effect [5] | Percent Effect [6] | Percent Effect (Homo sapiens) | Percent Effect [7] | Percent Effect [8] | Percent Effect [9]
1 | CCOCC(=O)NC1(c2cccc(Br)c2)CC1 | -8.13% | 0% | 0.838% | 9.79% | -3.67% | -2.38% | 7.76% | 13.1% | -1.59% | -2.44% | -3.38%
2 | Cc1ccc(C2COCCN2C(=O)c2ccc(CN(C)C)cc2)o1 (configuration not stated) | -0.657% | -5.33% | -1.26% | 2.6% | -1.85% | 2.08% | 4.01% | 0.868% | 1.64% | 1.24% | -0.0158%
3 | c1cnnc(N2CCCC(NCc3ccc(-n4cccn4)cc3)C2)c1 (configuration not stated) | -0.865% | -5.2% | 14.6% | 4.94% | -0.686% | 1.9% | 1.7% | 20.3% | 0.952% | 7.06% | -7.51%
4 | NC(=O)c1ccc(N2CCCCC2)c(NC(=O)c2cncc(Br)c2)c1 | -3.53% | 5.2% | 10.4% | 12.7% | 2.06% | -78.6% | 12.5% | 35.7% | 3.23% | 11.1% | -2.92%
5 | O=S1(=O)COCCN1Cc1ccc(Cl)c(F)c1 | 0.108% | 16.2% | -3.31% | 17.6% | 3.28% | 2.38% | 14.7% | 0.549% | 5.82% | 14.6% | -5.23%
6 | CCc1nc(CN2CCCC(NCc3nnc(C4CC4)o3)C2)no1 (configuration not stated) | -2.45% | 18.2% | 3.2% | -12.1% | 1.67% | -0.632% | 10.4% | -0.806% | 11.4% | 25.9% | -21.2%
7 | O=C(Cn1cc(I)cn1)N1CCc2ccccc2C1 | 0.654% | -12% | 6.11% | 2.56% | -2.55% | -10% | 6.1% | 2.17% | 2.12% | -2.56% | -2.67%
8 | Cc1nc(CN2CCCC2c2nc(C(C)C)no2)cs1 (configuration not stated) | -3.44% | 18.1% | -18.2% | 15.3% | 3.79% | 5.3% | 9.47% | -11.9% | 5.26% | 12.8% | -5.13%
9 | COc1ccccc1OCCC(=O)N1CCCC1Cn1cc(C)cn1 (configuration not stated) | -4.84% | 13% | 5.75% | 5.19% | 1.86% | 3.16% | 0.0808% | 7.77% | 7.62% | 18.8% | -6.89%
10 | Cc1cc(C(=O)NCc2ccnc(N(C)C)c2)c(C)o1 | -4.79% | 23.4% | -3.99% | -6.37% | -5.24% | -1.42% | 8.62% | -12% | 4.85% | 12.2% | -10.6%
11 | N#CC1(C(=O)N2CCN(c3nccs3)CC2)CCCCC1 | -1.57% | 13.2% | 7.71% | 8.98% | -2.26% | 2.68% | 11% | -3.2% | 7.35% | 17.1% | -6.21%
12 | CC(Cc1ccco1)NC(=O)Nc1cnn(CC(N)=O)c1 (configuration not stated) | 1.02% | 6.33% | 5.31% | 0.769% | -6.67% | 2.8% | 11% | 9.49% | 4.17% | 7.59% | -2.83%
13 | Cc1n[nH]cc1C(=O)N1CCCC(n2nnc3cc(F)ccc32)C1 (configuration not stated) | -5.29% | 5.33% | 7.57% | -0.922% | 6.5% | -3.5% | 11.7% | 5.51% | 5.32% | 11.5% | -7.34%
14 | CNC(=O)C1CCN(C(=O)c2ccn(-c3ccc(F)cc3)n2)CC1 | -3.93% | 16.2% | 1.73% | 1.5% | -1.21% | 2.77% | 7.54% | 8.4% | 10.9% | 23.2% | -0.908%
15 | CCC(NC(=O)C1CCN(S(C)(=O)=O)CC1)c1ccc(OC)c(C)c1 (configuration not stated) | -0.552% | 2.6% | 0.574% | 27.4% | 4.03% | -4.14% | 15.3% | -3.86% | 2.15% | 1.24% | 120%
16 | CN(C)CCO[C@H]1CN(Cc2cccc(C#N)c2)[C@@H]2COC[C@H]12 | -3.05% | 5.33% | 0.409% | 2.27% | 2.32% | -44.6% | 9.91% | -12.1% | 6.25% | 17.5% | -5.99%
17 | CCCS(=O)(=O)N1CCC(NC(=O)c2cc(C)c(CC)s2)CC1 | -1.6% | 2.67% | -3.07% | 10.4% | 5.94% | -2.08% | 7.15% | 13.4% | 6.01% | 18.5% | 1.12%
18 | Cn1nnc2c1C(COCc1ccccn1)CN(C(=O)c1cccs1)C2 (configuration not stated) | 3.29% | 16.4% | -9.82% | 5.59% | 1.59% | -7.19% | 13.6% | 36.4% | 6.25% | 23.5% | -1.99%
19 | CC[C@@]1(O)CCN(C(=O)c2ccsc2)C[C@H]1O | -3.94% | 4.17% | -1.21% | -6.46% | -2.82% | 3.09% | 12.3% | -3.4% | 4.21% | 5.13% | 0.37%
20 | CC(C)CCN1CCNC(=O)C1CC(=O)N1CCc2sccc2C1 (configuration not stated) | -4.93% | 0% | 0.663% | 4.62% | 3.44% | -15.2% | 1.17% | -17.6% | 4.3% | 8.64% | 1.1%
21 | Cc1noc(C(C)C)c1C(=O)NS(=O)(=O)c1ccc2c(c1)OCCCO2 | -0.953% | 2.63% | 4.57% | 1.83% | 4.19% | -3.55% | 6.23% | 24.3% | 0% | 5.2% | 15.4%
22 | COCCN1CCOCC2(CCCN(Cc3ccc(C)o3)C2)C1 (configuration not stated) | -2.04% | 13.3% | 0.538% | -2.47% | 5.6% | -42.1% | 8.55% | -12.1% | 3.12% | 2.5% | -9.46%
